Measured values: the supplement of paper PMC6555819

Experiments:
Experiment in all cases: PBM binding z-score (relative to random genomic background probes); higher = stronger binding; sequences stand for … in GC…GCGATTGACAGCGTAGAATGAAGG
[1] = tested on: RARb homodimer (NR concentration 270 nM)
In short: (§1)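 Ligand-free nuclear receptor dimers were applied to custom Agilent 4×180K protein-binding microarrays whose double-stranded probes carried direct-repeat seeds, single-nucleotide variants, half-site ablations and random human genomic background sequences in 34-nt variable regions. Incubation lasted 1 h. Binding z-scores were computed against the random background probes from regression-normalized fluorescence.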

[2] = tested on: RARg:RXRa (NR concentration 270 nM, RXRa partner concentration 90 nM)
In short: as §1

[3] = tested on: RARg homodimer (NR concentration 270 nM)
In short: as §1

[4] = tested on: RXRa DBDmut IVT, anti-RXR (DBD mutation: RXRa K156A/R161A, NR concentration 90 nM)
In short: as §1

[5] = tested on: RXRa homodimer (NR concentration 180 nM)
In short: as §1

[6] = tested on: THRa:RXRa (NR concentration 90 nM, RXRa partner concentration 90 nM)
In short: as §1

[7] = tested on: THRa homodimer (NR concentration 90 nM)
In short: as §1

[8] = tested on: VDR homodimer (NR concentration 270 nM)
In short: as §1

Which PBM binding z-score [1] does the source give for TCTGCTAGGTCAACGGTGGTCAGCTAATCTGCTA here?
Its PBM binding z-score is 3.48.

And the PBM binding z-score [2]?
The PBM binding z-score was 4.11.

And the PBM binding z-score [3]?
Its PBM binding z-score is 4.99.

And the PBM binding z-score [4]?
Its PBM binding z-score is 1.01.

What about the PBM binding z-score [5] of the same sequence?
Its PBM binding z-score is 2.54.

What about the PBM binding z-score [6] of the same sequence?
The PBM binding z-score was 3.46.

What about the PBM binding z-score [7] of the same sequence?
The PBM binding z-score was 0.796.

What about the PBM binding z-score [8] of the same sequence?
The PBM binding z-score was -0.606.

Which results are given for CAAACTAGGTAAAGAGGTCAAAGTCCGCTTCCCG?
PBM binding z-score [1]: 4.1; PBM binding z-score [2]: 5.02; PBM binding z-score [3]: 4; PBM binding z-score [4]: 2.13; PBM binding z-score [5]: 5.62; PBM binding z-score [6]: 3.75; PBM binding z-score [7]: 1.47; PBM binding z-score [8]: 4.05

For AGAATGAGGTTAAGACCAGGGAAACAGAATACAT, which PBM binding z-score [1] is on record?
The PBM binding z-score was 1.01.

What about the PBM binding z-score [2] of the same sequence?
Its PBM binding z-score is 1.97.

What about the PBM binding z-score [3] of the same sequence?
The PBM binding z-score was 1.33.

And the PBM binding z-score [4]?
Its PBM binding z-score is 0.973.

And the PBM binding z-score [5]?
The PBM binding z-score was 2.47.

And the PBM binding z-score [6]?
Its PBM binding z-score is 2.48.

And the PBM binding z-score [7]?
Its PBM binding z-score is 0.691.

What about the PBM binding z-score [8] of the same sequence?
Its PBM binding z-score is 0.514.

Which results are given for TAGCCTAGGTCATTCAGGTGCCAGTATAGAAAGC?
PBM binding z-score [1]: 2.67; PBM binding z-score [2]: 4.44; PBM binding z-score [3]: 3.98; PBM binding z-score [4]: 1.73; PBM binding z-score [5]: 2.97; PBM binding z-score [6]: 3.13; PBM binding z-score [7]: 1.06; PBM binding z-score [8]: 1.66

How did the PBM binding z-score [1] turn out when GCAGAGAGGTGAAACGCAGGTAACTCAGGGTGGC was run?
The PBM binding z-score was 1.31.

What about the PBM binding z-score [2] of the same sequence?
The PBM binding z-score was 2.59.

What about the PBM binding z-score [3] of the same sequence?
The PBM binding z-score was 1.21.

And the PBM binding z-score [4]?
The PBM binding z-score was 0.025.

What about the PBM binding z-score [5] of the same sequence?
The PBM binding z-score was 1.79.

And the PBM binding z-score [6]?
The PBM binding z-score was 2.37.

And the PBM binding z-score [7]?
Its PBM binding z-score is 0.0883.

And the PBM binding z-score [8]?
The PBM binding z-score was -0.369.

For CCTATTAGTTGACCATAAGGGCACCCGAAGCTCG, which PBM binding z-score [1] is on record?
The PBM binding z-score was 1.86.

And the PBM binding z-score [2]?
The PBM binding z-score was 1.16.

And the PBM binding z-score [3]?
The PBM binding z-score was 1.04.

And the PBM binding z-score [4]?
The PBM binding z-score was 0.326.

And the PBM binding z-score [5]?
Its PBM binding z-score is 0.908.

And the PBM binding z-score [6]?
Its PBM binding z-score is 2.02.

And the PBM binding z-score [7]?
Its PBM binding z-score is 1.61.

And the PBM binding z-score [8]?
The PBM binding z-score was 1.39.

With CCTCGGAGGACAGAAGGTAAGAGCTGTCCGCTTT as the sequence, how does the PBM binding z-score [1] read?
The PBM binding z-score was -0.457.

What about the PBM binding z-score [2] of the same sequence?
Its PBM binding z-score is -0.117.

What about the PBM binding z-score [3] of the same sequence?
The PBM binding z-score was 0.0766.

And the PBM binding z-score [4]?
Its PBM binding z-score is -0.382.

And the PBM binding z-score [5]?
The PBM binding z-score was -0.845.

What about the PBM binding z-score [6] of the same sequence?
The PBM binding z-score was -0.0375.

And the PBM binding z-score [7]?
The PBM binding z-score was -0.566.

What about the PBM binding z-score [8] of the same sequence?
Its PBM binding z-score is -0.677.

What does the source list for CGAACTAGGTCAGAACTGGACAGTGAAGGATGAT?
PBM binding z-score [1]: 1.62; PBM binding z-score [2]: 2.49; PBM binding z-score [3]: 3.05; PBM binding z-score [4]: 0.459; PBM binding z-score [5]: 1.3; PBM binding z-score [6]: 1.13; PBM binding z-score [7]: -0.298; PBM binding z-score [8]: 0.221

For GGAACGTGGGCAAAGTTGATAGCATCTGTCGACG, which PBM binding z-score [1] is on record?
The PBM binding z-score was -0.345.

And the PBM binding z-score [2]?
The PBM binding z-score was -0.158.

And the PBM binding z-score [3]?
Its PBM binding z-score is -0.178.

What about the PBM binding z-score [4] of the same sequence?
Its PBM binding z-score is -0.177.

And the PBM binding z-score [5]?
The PBM binding z-score was -0.03.

And the PBM binding z-score [6]?
The PBM binding z-score was -0.579.

And the PBM binding z-score [7]?
The PBM binding z-score was -0.838.

What about the PBM binding z-score [8] of the same sequence?
Its PBM binding z-score is -0.389.

Which results are given for CCTACTGCGCCACGAAAGGTCATTGATTCAGTGA?
PBM binding z-score [1]: 4.75; PBM binding z-score [2]: 4.62; PBM binding z-score [3]: 4; PBM binding z-score [4]: 1.51; PBM binding z-score [5]: 5.58; PBM binding z-score [6]: 3.36; PBM binding z-score [7]: 1.47; PBM binding z-score [8]: 2.91

Which results are given for CCAACTAGGTCACCGGAAGGTCAAAGTCCGCATG?
PBM binding z-score [1]: 5.63; PBM binding z-score [2]: 8.38; PBM binding z-score [3]: 7.43; PBM binding z-score [4]: 2.32; PBM binding z-score [5]: 7.28; PBM binding z-score [6]: 4.43; PBM binding z-score [7]: 3.16; PBM binding z-score [8]: 3.75

How did the PBM binding z-score [1] turn out when TCTTGTAGATCAACGGTTAAGAAAGCCGAAGCCT was run?
The PBM binding z-score was -0.249.

And the PBM binding z-score [2]?
The PBM binding z-score was -0.0923.

And the PBM binding z-score [3]?
The PBM binding z-score was -0.227.

And the PBM binding z-score [4]?
The PBM binding z-score was 0.721.

What about the PBM binding z-score [5] of the same sequence?
Its PBM binding z-score is 0.21.

And the PBM binding z-score [6]?
Its PBM binding z-score is -0.24.

What about the PBM binding z-score [7] of the same sequence?
The PBM binding z-score was -0.541.

And the PBM binding z-score [8]?
The PBM binding z-score was -0.227.

With CGTGCAAGGTCAAAGGTCAGTGAAGAGATGACGG as the sequence, how does the PBM binding z-score [1] read?
Its PBM binding z-score is 5.61.

What about the PBM binding z-score [2] of the same sequence?
The PBM binding z-score was 8.84.

And the PBM binding z-score [3]?
Its PBM binding z-score is 8.41.

What about the PBM binding z-score [4] of the same sequence?
The PBM binding z-score was 4.08.

And the PBM binding z-score [5]?
The PBM binding z-score was 10.3.

And the PBM binding z-score [6]?
The PBM binding z-score was 4.91.

And the PBM binding z-score [7]?
Its PBM binding z-score is 2.23.

And the PBM binding z-score [8]?
Its PBM binding z-score is 3.9.
